Data as given in PubChem BioAssay AID651636 (Sanford-Burnham Center for Chemical Genomics, 2012).
About 3,000 (0.83%) of roughly 360,000 compounds were called active. What follows is part of a selection rich in actives, with near analogues and random picks from the rest. Unmarked numbers belong to inactive results. No stated cut-off is given here; in the data, active means inhibition above about 38%; inactive means the rest.

Biological target: G-protein coupled receptor 183 (Homo sapiens) (UniProt P32249)
Assay: blockers of oxysterol-driven EBI2 arrestin signaling – cell-based, luminescence, 7a,25-OHC stimulation, uHTS, primary screen (AID 651636);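 further: enzyme fragment complementation signal reports receptor beta-arrestin coupling in cells; 0% = agonist plus DMSO wells and 100% = wells without agonist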
Details: EBI2 beta-arrestin recruitment, 7a,25-OHC stimulated, at 5 µM, hits give high values

G-protein coupled receptor 183 (Homo sapiens), sequence (P32249 whole entry, looked up, the tested form may be a part): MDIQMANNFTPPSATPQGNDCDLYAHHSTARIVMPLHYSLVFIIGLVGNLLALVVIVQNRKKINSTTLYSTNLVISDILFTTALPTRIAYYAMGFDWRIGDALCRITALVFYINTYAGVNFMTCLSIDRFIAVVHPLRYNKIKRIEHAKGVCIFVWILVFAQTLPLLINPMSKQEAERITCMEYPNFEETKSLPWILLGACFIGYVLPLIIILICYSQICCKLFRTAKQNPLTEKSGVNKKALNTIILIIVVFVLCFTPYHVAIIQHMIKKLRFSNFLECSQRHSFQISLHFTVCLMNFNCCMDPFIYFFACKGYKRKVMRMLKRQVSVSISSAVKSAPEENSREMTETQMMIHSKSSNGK

Row | SMILES | inhibition
1 | O=C(NCc1ccc(F)cc1)C1CCN(C(=O)Nc2ccc(F)cc2)CC1 | 16%
2 | CCOC(=O)[C@]12CCCC=C1N(Cc1cccc3ccccc13)C(=O)[C@H](CC(=O)NCC13CC4CC(CC(C4)C1)C3)C2 | 16.6%
3 | O=C(Nc1ccc(S(=O)(=O)N2CCCCC2)cc1)C1CC(=O)N(c2ccc(F)cc2)C1 (stereo not given) | 45.7% (active)
4 | O=C(CSc1ccccc1)Nc1cc(Cl)ccc1Oc1ccccc1 | 63.2% (active)
5 | CN1C(=O)CC(N2CCN(c3ccccn3)CC2)C1=O (stereo not given) | 1.43%
6 | OC[C@@H]1CN(C2CCCC2)C[C@H](n2cnc3c(NC4CCC4)ncnc32)O1 | -9.08%
7 | COC(=O)[C@]12CCCCC=C1N(Cc1ccco1)C(=O)[C@H](CC(=O)NCC1CCCCC1)C2 | -6.57%
8 | O=S(=O)(c1ccc(Cl)s1)N1CCC2(CC1)OCCO2 | 1.76%
9 | Cc1cccn2c(=O)c3cc(C(=O)NC4CCCCC4)sc3nc12 | 8.11%
10 | CCOc1ccc(C(C)=O)cc1COC(=O)CNC(=O)c1cccs1 | 4.34%
11 | Clc1cccc(N=C2NN=C(c3ccc4c(c3)OCCO4)CS2)c1 | 49.5% (active)
12 | O=C(O)/C=C/C(=O)NNc1ccc([N+](=O)[O-])cc1 | -16.6%
13 | O=C(COc1ccc(Cl)cc1)N1CCN(c2cccc(C(F)(F)F)c2)CC1 | 84.9% (active)
14 | Oc1ccc2ccccc2c1N=Nc1nccs1 | 58.9% (active)
15 | Cc1ccc2oc(=O)c3cnn(CC(=O)N4CCN(c5ccccn5)CC4)c3c2c1 | 14.3%
16 | Cc1c(NC(=O)CN2C(=O)C(=O)N(Cc3ccccc3)C2=O)c(=O)n(-c2ccccc2)n1C | 0.531%
17 | O=C(c1cc2ccccc2o1)N1CCN(Cc2ccccc2)CC1 | 65.2% (active)
18 | Cn1c(CC2Sc3ccccc3NC2=O)nnc1SCC(=O)c1ccc(Cl)cc1 (stereo not given) | 3.76%
19 | CSc1nnc(CNC(=O)c2ccccc2)n1-c1ccc(F)cc1 | -8.06%
20 | O=C(O/N=C(/c1ccccc1)c1ccncc1)c1ccccc1[N+](=O)[O-] | -3.57%
21 | CC(C)(C)c1cc(CN2CCN(CCC#N)CC2)cc(C(C)(C)C)c1O | 1.34%
22 | O=C(C[C@H]1CC[C@@H](NC(=O)c2ccncc2)[C@@H](CO)O1)NCC1CC1 | -1.01%
23 | Cc1onc(-c2ccccc2Cl)c1C(=O)N(Cc1ccc(N(C)C)cc1)C(C)C | 1.77%
24 | Cc1ccc(C)c(NC(=O)CN(C)C(=O)COc2ccc3ccccc3c2)c1 | 27.2%

Row | SMILES | inhibition
25 | C=CCOC(=O)C1=C[C@@H](c2ccccc2)C[C@@H](OCc2ccc(CO)cc2)O1 | 7.13%
26 | CC(=O)c1nn(-c2cccc(Br)c2)cc1C(=O)c1cccc2ccccc12 | 12%
27 | COc1cccc(-c2ccc3c(c2)N(Cc2ccccc2OC)C(=O)C(C)S3)c1 (stereo not given) | 27.4%
28 | Cc1oc2nc(SCC(=O)NCc3cccnc3)nc(N)c2c1C | -8.34%
29 | O=C(NCC(O)c1ccc([N+](=O)[O-])cc1)C1CCCCC1 (stereo not given) | 19.3%
30 | CCN(CC)c1ccc(S(=O)(=O)N2CCCCC2)cc1NC(=O)C1=COCCO1 | 1.67%
31 | COc1ccc([C@H]2CC(=O)C=C(/C=C/c3ccc(Cl)cc3)C2)cc1 | 44.1% (active)
32 | COc1cc(C(C)=O)ccc1OC(=O)CN1C(=O)c2ccccc2C1=O | -7.55%
33 | COc1ccc2cc(C3=CC(=O)C[C@H](c4ccc5c(c4)OCO5)C3)ccc2c1 | 71.7% (active)
34 | CCOc1ccc(CCN2C(=O)C(=O)N([C@@H](CC(C)C)CN3CCC[C@H]3CN3C(=O)C(=O)NC[C@@H]3Cc3ccccc3)C[C@@H]2CC(C)C)cc1 | -13.2%
35 | CCc1nc2c(OCc3ccc(Cl)cc3Cl)cccn2c1N(C)C(=O)C(C)C | 36.4%
36 | COc1ccc(S(=O)(=O)N(C)C[C@H]2Oc3c(NC(=O)Nc4ccc5c(c4)OCO5)cccc3C(=O)N([C@H](C)CO)C[C@@H]2C)cc1 | 5.07%
37 | CCc1ccc[n+](-c2nc([O-])sc2C=O)c1 | 7.04%
38 | Cn1cc[n+](C)c1COc1ccc(C=O)cc1 | -3.22%
39 | Cc1ccc(-n2nc(-c3ccco3)cc2C(=O)NCc2cccnc2)cc1 | 7.84%
40 | Cc1ccc(OCC(=O)N2CCN(C(=O)c3cccnc3)CC2)cc1 | 50.4% (active)
41 | CCc1ccccc1NC(=S)Nc1cc(OC)c(NC(=O)C(C)C)cc1OC | -4.78%
42 | CC1CCCCC1NC(=O)/C(C#N)=C/C=C/c1ccccc1[N+](=O)[O-] (stereo not given) | 8.62%
43 | C/C(=N\NC(=O)C1(C)CC1(Br)Br)c1ccc(C)cc1C (stereo not given) | 4.16%
44 | Cc1ccc(-c2nn(-c3ccccc3)cc2C(=O)Nc2cccc(S(=O)(=O)N3CCOCC3)c2)cc1 | 27.6%
45 | CCOc1ccc(-c2noc(CCC(=O)NC3CCCC3)n2)cc1OC | 8.53%
46 | CC(=O)c1ccc(OCC(O)CN2CCN(S(=O)(=O)c3cccc(Br)c3)CC2)cc1 (stereo not given) | 40.3%
47 | CN1C[C@@H](CO)O[C@@H](n2cnc3c(N4CCN(CCO)CC4)ncnc32)C1 | 5.76%
48 | COc1ccccc1N1CCN(C(=O)C(=O)N/N=C/c2ccccc2F)CC1 | 2.46%

Row | SMILES | inhibition
49 | Fc1ccc(Cn2nnnc2C(c2cccs2)N2CCCCCC2)cc1 (stereo not given) | 6.98%
50 | Cc1cccc(-c2nc(CS(=O)CC(=O)NC(C)CCc3ccccc3)c(C)o2)c1 (stereo not given) | 0.721%
51 | Fc1ccc(N2CCN(Cc3cnc(Oc4ccc(Br)cc4)s3)CC2)cc1 | 46.4% (active)
52 | CCOC(=O)C1CCN(C(=O)Nc2ccc(C)c(Cl)c2)CC1 | 8.32%
53 | Cc1ccc(S(=O)(=O)NCCSC(C)(C)C)cc1 | -0.527%
54 | O=C(Nc1ccccc1Cl)/C(Cl)=C(\Cl)S(=O)c1ccccc1 (stereo not given) | 59.7% (active)
55 | Cc1nnc(SC(C)C(=O)c2c[nH]c3ccccc23)n1C1CC1 (stereo not given) | -6.27%
56 | COc1ccc(NC(=O)/C(Cl)=C(/Cl)S(=O)Cc2ccc(C)cc2)cn1 (stereo not given) | 68.1% (active)
57 | COC(=O)c1cccc(NS(C)(=O)=O)c1 | 1.19%
58 | NS(=O)(=O)c1ccccc1NC(=O)c1c(O)c2ccccc2[nH]c1=O | 2.5%
59 | CCC(c1nnc(SCC(=O)NNC(=O)c2ccccc2)n1Cc1ccccc1)N(C)C (stereo not given) | 72.7% (active)
60 | CC(=O)c1ccc(NC(=O)CCc2nnc3ccc(NCc4ccco4)nn23)cc1 | -2.75%
61 | O=C(NNC1=C(C(=O)C(F)(F)F)CCC1)c1ccncc1 | 8.49%
62 | CC1=C/C(=N\OS(=O)(=O)c2ccccc2)C=CC1=O | -17.6%
63 | CC(C)CC1(C)NC(=O)N(CC(=O)Nc2ccc3c(c2)OCCO3)C1=O (stereo not given) | 10.5%
64 | CCCCn1nnnc1C(c1ccccc1)N1CCN(c2ccccc2OC)CC1 (stereo not given) | 1.91%
65 | O=C(CCNS(=O)(=O)c1ccccc1)NCCCc1ccccc1 | -0.453%
66 | Cc1ccc(OCC(=O)N2CCN(S(=O)(=O)c3ccc(Cl)s3)CC2)cc1C | 90% (active)
67 | CC1(Cc2cccc(C#N)c2)C(=O)Nc2ccc(-c3cccc(C(F)(F)F)c3)cc21 (stereo not given) | 17.2%
68 | O=C(Cc1ccc(Cl)cc1)NCc1nc(-c2ccccc2)no1 | 4.5%
69 | COC(=O)c1ccc(/C=N/N2C(C)CCCC2C)cc1 (stereo not given) | -2.67%
70 | COc1ccc(Sc2ccc(NC(=O)c3cccc(Cl)c3)cc2C#N)cc1 | 19.1%
71 | CC(=O)/C(=N\Nc1ccc(Cl)cc1Cl)Sc1cccc2cccnc12 | 63.7% (active)
72 | COc1ccccc1N1CCN(C(=O)c2ccc(NC3=NC4CS(=O)(=O)CC4S3)cc2)CC1 (stereo not given) | -5.44%

Row | SMILES | inhibition
73 | O=C(/C=C/c1cccc(C(F)(F)F)c1)N1CCN(c2ccccn2)CC1 | 55% (active)
74 | COc1ccc(-c2cc(C3CCN(c4ncccc4[N+](=O)[O-])CC3)[nH]n2)cc1 | 37.5% (active)
75 | Cc1ccc(-c2c(C)n([O-])c3c([n+]2=O)CCC3)cc1 | 0.406%
76 | COC(=O)[C@H](CC(C)C)NC(=O)N1CCCCC1C (stereo not given in full) | -4.31%
77 | O=C(CSc1nc(C2CC2)nc2ccccc12)Nc1cccc(O)c1 | -2.33%
78 | COc1ccc([C@H]2CC(=O)C=C(c3ccc(C)cc3)C2)cc1 | 81.1% (active)
79 | O=C(O)C1C2C=CC(C2)C1C(=O)NCc1ccccc1 (stereo not given) | -5.43%
80 | COc1ccc(N2CCN(Cc3ccc(Br)s3)CC2)cc1 | -1.05%
81 | Cc1cccc(OCCC(=O)OCc2csc(CC(=O)Nc3ccccc3C)n2)c1 | -1.51%
82 | O=C(Nc1ccc2c(c1)OCO2)C1CC(c2c(F)cccc2Cl)=NO1 (stereo not given) | 0.962%
83 | COc1cccc(NC(=O)Cn2cnc3sc(C)c(S(=O)(=O)N4CCN(C)CC4)c3c2=O)c1 | -9.02%
84 | COc1ccc(/C=N/N=C/c2c[nH]c(=O)c(C#N)c2Nc2ccccc2)cc1 | 90.2% (active)
85 | COCCNc1nc2nonc2nc1N(C)Cc1ccc(C)cc1 | -3.45%
86 | CCCNC(=O)C1(C)CCN(C(=O)c2ccc(F)cc2Cl)C1 (stereo not given) | -4.71%
87 | COc1ccc(N(CCC(=O)NCCc2ccccc2)S(=O)(=O)c2ccc(C)cc2C)cc1 | 9.4%
88 | CCc1nc2ccc(C(=O)Nc3cc(-c4ccccc4)ccc3OC)cn2c1N(CC)CC(=O)N(C)C | 17%
89 | O=C(CN1CCOCC1)Nc1c2c(nc3c1CCC3)CCC2 | 7.47%
90 | Cc1ccn2c(=O)c(C(=O)NCCC3=CCCCC3)c(O)nc2c1 | -7.12%
91 | Cc1cc(C)cc(NC(=O)COc2coc(CN3CCN(c4ccccc4)CC3)cc2=O)c1 | -4.06%
92 | CC(=O)c1ccc(S(=O)(=O)Nc2ccc(-c3ccc4nncn4n3)cc2)cc1 | 6.72%
93 | O=S1(=O)CC(N2CCN(CCO)CC2)CN1Cc1cn(Cc2cccc(Cl)c2)nn1 (stereo not given) | -6.79%
94 | COc1ccc(NC(=O)CCNS(=O)(=O)c2ccc3c(c2)c(=O)n(C)c(=O)n3C)cc1OC | -1.47%
95 | N#CC(=C1CCCC1)c1nc(-c2ccc(Cl)cc2)cs1 | 54.1% (active)
